Screen size: about 360,000 compounds; about 16,000 (4.4%) were called active. Roughly 9% stayed inconclusive and do not appear here. Calls come from the whole dose curve; as a rule, active = well fitted inhibition curve with a large enough effect; inconclusive = small, poorly fitted or top-dose-only effect; inactive = no such curve, though single readings can be large or run the other way. The list comes from a sample in which actives are over-represented; it also holds similar structures and randomly drawn compounds.
Target: Bromodomain adjacent to zinc finger domain protein 2B (Homo sapiens) (UniProt Q9UIF8)
Assay: qHTS Assay for Inhibitors of BAZ2B; note: nearly all actives have a fitted effect of over 60% in size
Conditions: AlphaScreen BAZ2B-H3K14Ac peptide displacement; series mostly up to 114 µM; activity change, negative = inhibition: at the top concentration
Summary of the method: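 Protein-peptide AlphaScreen: BAZ2B 50 nM, b-H3K14Ac 50 nM, 1x PBS pH 7.4 + 0.01% Tween-20. Preincubation 30 min RT; cpd 30 min RT (top 110 uM); beads 20 min RT, light-protected.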
% is set by controls: 0 for no effect and ±100 for the full control effect; potency is the fitted concentration of half-maximal effect.

Chain of Bromodomain adjacent to zinc finger domain protein 2B (Homo sapiens) (Q9UIF8 whole entry, looked up, the tested form may be a part): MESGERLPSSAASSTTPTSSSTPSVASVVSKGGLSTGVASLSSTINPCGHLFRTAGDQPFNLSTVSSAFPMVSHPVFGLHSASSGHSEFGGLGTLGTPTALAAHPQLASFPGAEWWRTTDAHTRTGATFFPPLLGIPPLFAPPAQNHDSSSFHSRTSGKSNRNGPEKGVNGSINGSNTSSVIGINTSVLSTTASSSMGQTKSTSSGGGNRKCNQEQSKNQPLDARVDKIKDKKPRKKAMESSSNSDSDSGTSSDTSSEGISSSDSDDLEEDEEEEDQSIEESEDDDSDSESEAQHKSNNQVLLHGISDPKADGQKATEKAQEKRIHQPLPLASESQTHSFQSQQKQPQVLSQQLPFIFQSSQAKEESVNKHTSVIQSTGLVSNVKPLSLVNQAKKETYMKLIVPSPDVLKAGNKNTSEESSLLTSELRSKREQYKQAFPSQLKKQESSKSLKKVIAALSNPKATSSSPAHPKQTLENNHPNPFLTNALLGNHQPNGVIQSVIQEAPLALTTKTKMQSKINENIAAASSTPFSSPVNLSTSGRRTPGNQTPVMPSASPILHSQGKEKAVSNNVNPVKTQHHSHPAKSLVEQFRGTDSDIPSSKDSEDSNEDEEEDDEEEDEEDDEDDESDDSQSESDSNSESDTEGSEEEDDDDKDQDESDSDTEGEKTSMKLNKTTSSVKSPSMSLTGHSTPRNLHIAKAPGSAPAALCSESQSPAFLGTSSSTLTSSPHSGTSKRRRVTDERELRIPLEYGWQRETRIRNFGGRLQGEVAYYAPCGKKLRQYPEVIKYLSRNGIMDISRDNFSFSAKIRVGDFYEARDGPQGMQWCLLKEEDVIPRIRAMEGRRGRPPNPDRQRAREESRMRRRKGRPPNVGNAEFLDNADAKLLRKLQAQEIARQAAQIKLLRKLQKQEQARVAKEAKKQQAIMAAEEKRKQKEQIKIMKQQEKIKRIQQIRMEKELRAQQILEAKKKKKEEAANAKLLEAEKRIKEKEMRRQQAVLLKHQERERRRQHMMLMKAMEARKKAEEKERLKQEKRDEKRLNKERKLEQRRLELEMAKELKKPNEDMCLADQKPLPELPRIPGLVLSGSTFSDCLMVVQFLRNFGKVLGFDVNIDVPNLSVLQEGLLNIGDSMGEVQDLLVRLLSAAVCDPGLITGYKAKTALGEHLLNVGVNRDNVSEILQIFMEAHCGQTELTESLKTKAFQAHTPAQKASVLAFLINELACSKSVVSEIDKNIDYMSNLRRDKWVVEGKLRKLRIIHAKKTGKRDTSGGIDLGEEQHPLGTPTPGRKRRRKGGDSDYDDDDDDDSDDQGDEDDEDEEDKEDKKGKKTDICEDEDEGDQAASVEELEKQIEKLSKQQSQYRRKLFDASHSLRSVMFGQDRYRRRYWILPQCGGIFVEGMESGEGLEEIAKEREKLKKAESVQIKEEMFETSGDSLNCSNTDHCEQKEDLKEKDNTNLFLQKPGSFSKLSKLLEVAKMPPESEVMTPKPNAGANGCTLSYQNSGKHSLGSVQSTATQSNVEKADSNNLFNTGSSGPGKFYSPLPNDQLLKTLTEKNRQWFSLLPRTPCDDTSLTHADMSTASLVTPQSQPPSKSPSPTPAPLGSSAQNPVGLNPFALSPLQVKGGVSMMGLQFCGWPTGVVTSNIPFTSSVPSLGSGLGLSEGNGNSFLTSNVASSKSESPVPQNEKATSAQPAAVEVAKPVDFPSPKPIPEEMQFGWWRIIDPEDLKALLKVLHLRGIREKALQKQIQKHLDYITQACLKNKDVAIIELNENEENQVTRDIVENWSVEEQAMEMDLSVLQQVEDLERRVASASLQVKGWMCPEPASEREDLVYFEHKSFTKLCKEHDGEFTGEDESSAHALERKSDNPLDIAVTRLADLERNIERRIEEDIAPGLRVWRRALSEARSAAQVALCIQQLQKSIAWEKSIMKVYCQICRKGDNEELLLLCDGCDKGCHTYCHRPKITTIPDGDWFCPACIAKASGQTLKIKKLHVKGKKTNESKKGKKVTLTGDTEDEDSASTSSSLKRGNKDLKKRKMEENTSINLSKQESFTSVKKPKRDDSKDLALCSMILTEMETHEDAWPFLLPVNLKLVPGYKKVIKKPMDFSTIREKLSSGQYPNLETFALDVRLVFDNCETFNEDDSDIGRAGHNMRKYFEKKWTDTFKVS

Row | Structure (SMILES) | activity change, negative = inhibition | Potency
1 | O=[N+]([O-])c1ccccc1OCCCCN1CCCCC1 | 5.81% (inactive) | –
2 | COc1cccc2sc(NNC(=O)c3nc4ccccc4s3)nc12 | – | 35.5 µM (active)
3 | CCCCC(=O)OC1=CN(Cc2ccccc2)S(=O)(=O)c2ccccc21 | 10.3% (inactive) | –
4 | O=C(Nc1nc(-c2cccnc2)cs1)c1ccccc1F | 12.8% (inactive) | –
5 | CN(C)c1ccc(/C=C/C(=O)c2ccc(C(C)(C)C)cc2)cc1[N+](=O)[O-] | – | 8.91 µM (active)
6 | CCc1ccc(S(=O)(=O)n2ccnc2)cc1 | -13.1% (inactive) | –
7 | COc1ccccc1CN1CCCC(N2CCN(c3ccc(F)cc3)CC2)C1 (configuration not stated) | -2.71% (inactive) | –
8 | CCOC(=O)c1ccc(NC(=O)C2CCN(S(=O)(=O)c3ccc4c(c3)CCCC(=O)N4)CC2)cc1 | 4.44% [at 57.1 µM] (inactive) | –
9 | Cc1n[nH]c(=O)nc1N/N=C/c1cccs1 | – | 17.8 µM (active)
10 | Cc1csc2nc(COC(=O)c3ccccc3NC(=O)c3ccccc3Cl)cc(=O)n12 | -0.509% (inactive) | –
11 | Cc1ccsc1C(=O)NCCc1ccco1 | – | 56.2 µM (active)
12 | COc1ccc(NC(C(=O)Nc2cccc(C(C)=O)c2)c2ccccc2)cc1 (configuration not stated) | – | 50.1 µM (active)
13 | NS(=O)(=O)c1ccc(CNC(=O)c2cnccn2)cc1 | -0.375% (inactive) | –
14 | COc1ccc(OC)c(NC(=O)CSC2=Nc3ccccc3C3=NC(CC(=O)NCc4ccc(F)cc4)C(=O)N23)c1 (configuration not stated) | -32.1% (inactive) | –
15 | Cc1c(CCC(=O)O)c(=O)oc2c(C)c(OCc3ccccc3Cl)ccc12 | – | 70.8 µM (active)
16 | CN1CCN(CC(=O)Nc2cccc([N+](=O)[O-])c2)CC1 | 6.3% (inactive) | –
17 | COc1ccccc1-c1nnc(SCC(N)=O)o1 | -1.92% (inactive) | –
18 | Cc1ccn2cc(-c3nonc3C)cc2c1 | – | 56.2 µM (active)
19 | COc1ccc(Cc2nc3ccc(C(=O)NCc4ccccc4C)cc3o2)cc1 | 0.109% (inactive) | –
20 | Cc1oc(C)c2c(=O)cc(-c3ccc4c(c3)OCO4)cc(OC(=O)c3ccc(Cl)cc3)c12 | -15.3% (inactive) | –
21 | O=C(c1cccc([N+](=O)[O-])c1)N1CCN(Cc2ccccc2)CC1 | 20.8% (inactive) | –
22 | Cc1ccc(NC(=O)CSc2nc3ccccc3c3nc(CCn4cncc4C)nn23)cc1F | -16.9% (inactive) | –
23 | COc1ccccc1C(=O)OCc1cc(=O)n2nc(-c3cccs3)sc2n1 | -31.5% (inactive) | –
24 | CCOC(=O)C1CCN(C(=O)/C=C/c2cc(OC)c(OC)c(OC)c2)CC1 | 6.29% (inactive) | –
25 | Nc1nc(NCCCN2CCOCC2)nc(Nc2ccccc2)c1[N+](=O)[O-] | -5.03% (inactive) | –
26 | Cc1ccc(C)c(Cn2c(C(=O)O)c(CNCc3cccs3)c3ccccc32)c1 | -15.7% (inactive) | –

Row | Structure (SMILES) | activity change, negative = inhibition | Potency
27 | Cn1c(=O)c2c(SCC(=O)NCC3CCCO3)nc(-c3ccccc3F)nc2n(C)c1=O (configuration not stated) | 6.48% (inactive) | –
28 | NC(=O)c1c(Nc2nc3c(F)cccc3s2)sc2c1CCCC2 | -17.7% (inactive) | –
29 | Oc1cccc(/C=N/Nc2ccc(Cl)nn2)c1O | – | 8.91 µM (active)
30 | CC1CCCN(c2csc3ccc(F)cc3c2=O)C1 (configuration not stated) | -14.5% (inactive) | –
31 | COc1ccc(CCN2C(=O)c3oc4cc(C)cc(C)c4c(=O)c3C2c2ccccc2F)cc1OC (configuration not stated) | 7.46% (inactive) | –
32 | COc1ccc(CNC(=O)Cc2ccc(-c3ccccc3)cc2)cc1OC | -25% (inactive) | –
33 | Cc1ccccc1CNC(=O)CCCn1nc(C)c2sc3ccccc3c2c1=O | -3.88% (inactive) | –
34 | Cc1ccc(CN(C(=O)COc2ccc(Cl)cc2C)C2CCS(=O)(=O)C2)o1 (configuration not stated) | -27.3% (inactive) | –
35 | N#C/C(=C/c1cccc([N+](=O)[O-])c1)c1nnc2n1CCCCC2 | -6.09% (inactive) | –
36 | Cc1ccccc1Nc1c(-c2ccccc2)nc2ncccn12 | -5.09% (inactive) | –
37 | COc1cnc(-c2ccccn2)nc1Oc1ccc(C(C)(C)C)cc1 | – | 22.4 µM (active)
38 | O=C(COc1ccccc1[N+](=O)[O-])NC1CC1 | -4.34% (inactive) | –
39 | COCCCn1c(SCC(=O)NC2CCCC2)nnc1-c1ccccc1 | 4.71% (inactive) | –
40 | Cc1cccc(C(=O)OCC(=O)Nc2ccc(F)cc2)c1 | 2.82% (inactive) | –
41 | CN(C)c1ccnc2sc3c(=O)n(Cc4ccccc4)cnc3c12 | 7.26% (inactive) | –
42 | N#Cc1ccc(CSc2nnc3ccccn23)cc1 | -0.806% (inactive) | –
43 | CCOc1cc(/C=C(\C#N)c2nc(-c3cccs3)c(NC(C)=O)s2)ccc1O | -3.53% (inactive) | –
44 | COc1ccccc1Cn1c(CO)nc2ccccc21 | -9% (inactive) | –
45 | CCOc1cc(/C=C2\C(=N)N3N=C(C)SC3=NC2=O)ccc1OCCOc1ccccc1 | -2.46% (inactive) | –
46 | Cc1ccc(CNC(=O)c2c(O)nc3c(C)cccn3c2=O)cc1 | 0.0746% (inactive) | –
47 | COc1ccc(-c2cc(=O)c3c(O)cc(O[C@@H]4O[C@H](CO[C@@H]5O[C@@H](C)[C@H](O)[C@@H](O)[C@H]5O)[C@@H](O)[C@H](O)[C@H]4O)cc3o2)cc1O | -3.8% (inactive) | –
48 | CSc1ccc(C2c3c(oc4ccccc4c3=O)C(=O)N2CCCN2CCOCC2)cc1 (configuration not stated) | -3.97% (inactive) | –
49 | CCn1c(=O)c(=O)n(CC)c2cc(N3CCCCC3)c(NC(=O)c3cccc(F)c3)cc21 | 2.52% (inactive) | –
50 | CCN(CC)c1ccc(/C=N/NC(=O)c2cnccn2)c(O)c1 | -7.91% (inactive) | –
51 | Cc1cc(OCCCCOc2ccc(C#N)cc2)ccc1[N+](=O)[O-] | 0.416% (inactive) | –
52 | CCOc1ccc(C(NC(=O)c2cc(OC)c(OC)c(OC)c2)c2cc(Cl)c3cccnc3c2O)cc1 (configuration not stated) | 4.51% (inactive) | –

Row | Structure (SMILES) | activity change, negative = inhibition | Potency
53 | O=C(NCCNc1ccccc1[N+](=O)[O-])c1ccccc1F | 8.95% [at 0.457 µM] (inactive) | –
54 | O=C(Nc1cc(Cl)cc(Cl)c1)c1ccc2c(c1)N(Cc1cccc(Cl)c1)C(=O)c1ccccc1S2=O (configuration not stated) | 3.3% (inactive) | –
55 | COC(=O)c1cc(C(=O)NC(C)C2CC3CCC2C3)cc([N+](=O)[O-])c1 (configuration not stated) | -28.5% (inactive) | –
56 | CN(C)S(=O)(=O)c1ccc(C(=O)N(Cc2cccnc2)c2nc3c(F)cc(F)cc3s2)cc1 | 1.49% (inactive) | –
57 | COc1ccc(N2CCN(c3ccc([N+](=O)[O-])nc3)CC2)cc1 | 11.5% (inactive) | –
58 | Cc1oc2ccc(O)c(CN3CCCCC3)c2c1C(=O)Nc1cccc(C(F)(F)F)c1 | -14.8% (inactive) | –
59 | Cc1cccc(-c2nc(SCc3ccc(Br)cc3)n3[nH]c(=O)cc3n2)c1 | -0.89% (inactive) | –
60 | Cc1ccc2nc(N3CCN(c4cccc(Cl)c4)CC3)c3nnnn3c2c1 | -7.42% (inactive) | –
61 | Cc1ccc(CCNC(=O)C2CCN(c3nnc(-n4cccc4CNc4ccc(C)cc4)s3)CC2)cc1 | -8.92% (inactive) | –
62 | Cc1ccccc1C(=O)Nc1ccc(N2CCCCCC2)cc1 | – | 31.6 µM (active)
63 | CCn1cc2nc(SCc3cccc(F)c3)n(CCc3ccccc3)c(=O)c2n1 | 2.73% (inactive) | –
64 | COc1ccc(CCNC(=O)c2cnc3sc(N4CCCCCC4)nn3c2=O)cc1OC | -16.6% (inactive) | –
65 | CSC(=S)N/N=C/c1c[nH]c2ccccc12 | – | 35.5 µM (active)
66 | COc1cc(OC)cc(C(=O)Nc2ccc3nc(Nc4cccc(C(F)(F)F)c4)cc(C)c3c2)c1 | -4.94% (inactive) | –
67 | CCN(CCCNC(=O)c1cc2cc3cc(OC)ccc3nc2s1)c1ccccc1 | -27.3% (inactive) | –
68 | Cc1cccc(N2CCN(S(=O)(=O)c3ccc4[nH]c5c(c4c3)CCCCC5)CC2)c1C | -8.85% [at 57.1 µM] (inactive) | –
69 | Cc1ccc(OCc2n[nH]c(=S)n2-c2ccccc2)cc1 | -27.8% (inactive) | –
70 | COc1ccc(NC(=O)CSc2nc(NS(=O)(=O)c3ccc(C)cc3)cc(=O)[nH]2)cc1 | – | 50.1 µM (active)
71 | CCN1CCN(C(=O)CSc2ccc(C)cc2)CC1 | -3.19% (inactive) | –
72 | CC(C)(C)OC(=O)NNc1c2ccccc2nc2ccccc12 | -38.3% (inactive) | –
73 | O=C(Cc1ccc([N+](=O)[O-])cc1)N/N=C/c1ccco1 | 1.38% (inactive) | –
74 | Cc1nc(N2CCOCC2)c2c(C(=O)NCc3cccc(Cl)c3)c(C)oc2n1 | 9.33% [at 57.1 µM] (inactive) | –
75 | COc1ccccc1CNC(=O)CCCn1c(=O)c2ccccc2n(CC(=O)Nc2ccc(C)cc2Cl)c1=O | -9.06% (inactive) | –
76 | O=C(CSc1oc(-c2ccco2)nc1S(=O)(=O)c1ccc(Cl)cc1)c1ccccc1 | 15.2% (inactive) | –
77 | COc1ccc(-c2nc3sc(CCNS(=O)(=O)c4ccc(F)c(C)c4)c(C)n3n2)cc1 | -4.23% (inactive) | –
78 | Fc1ccc(-c2nn(-c3ccccc3Cl)c3c2cnc2ccccc23)cc1 | -26.2% (inactive) | –

Row | Structure (SMILES) | activity change, negative = inhibition | Potency
79 | Cc1ccc(S(=O)(=O)c2c(Nc3cccc(Cl)c3)sc(C(=O)c3ccc4c(c3)OCO4)c2N)cc1 | -15.3% (inactive) | –
80 | COc1ccccc1Nc1nc(N)nc(CSC(=S)N2CCOCC2)n1 | -23.7% (inactive) | –
81 | CCCCN1C(=O)C(C)=C(C)C1OCCc1ccc(OC)c(OC)c1 (configuration not stated) | 13.3% (inactive) | –
82 | CCC1=Nc2cc(C(=O)NCC(C)c3ccccc3)ccc2Sc2ccc(C)cc21 (configuration not stated) | -4.79% (inactive) | –
83 | CC(C)NC(=O)C(=O)N/N=C/c1ccco1 | 6.63% (inactive) | –
84 | COc1cc(/C=N/NC(=O)c2ccc(N3CCCC3=O)cc2)ccc1O | -3.64% (inactive) | –
85 | CC(C)c1ccc2oc(-c3cc(NC(=O)c4cccs4)ccc3Cl)nc2c1 | -2.9% (inactive) | –
86 | CCOC(=O)c1ccc(NC(=O)c2c(NCc3cccs3)sc3c2CCCC3)cc1 | – | 28.2 µM (active)
87 | CC(=O)c1ccc(N2CCN(C(=O)CCc3ccccc3)CC2)cc1 | 8.19% [at 0.457 µM] (inactive) | –
88 | O=S(=O)(NCCc1nnc2ccc(SCc3ccc(Cl)cc3Cl)nn12)c1ccccc1 | -33.8% (inactive) | –
89 | CCOc1cccc2cc(-c3cn4c(n3)sc3cc(C)ccc34)c(=O)oc12 | -17.3% (inactive) | –
90 | COc1cccc(C(=O)NNS(=O)(=O)c2ccc(F)cc2)c1 | 8.36% [at 0.457 µM] (inactive) | –
91 | COc1ccc(CNC(=O)CCc2c(C)nn(-c3ccc(N4CCCC4)nn3)c2C)cc1 | – | 79.4 µM (active)
92 | Cc1ccc(C(=O)NC(=S)Nc2ccccc2C)cc1 | – | 89.1 µM (active)
93 | Cc1nc2ccn(Cc3cccnc3)c(=O)c2cc1C(=O)N1CCN(c2ccccc2F)CC1 | -10.5% (inactive) | –
94 | C[n+]1ccc(/C=C/c2c[nH]c3ccccc23)cc1 | – | 44.7 µM (active)
95 | COc1ccc(NC(=O)c2ccc3oc(=O)c(S(=O)(=O)c4ccc(F)cc4)cc3c2)c(OC)c1 | -14.1% (inactive) | –
96 | CCCCN1C(=O)/C(=C2/C=CC=CN2C)SC1=S | – | 44.7 µM (active)
97 | CCN1CCN(C2CCCCC2NS(=O)(=O)c2ccc(Cl)cc2)CC1 (configuration not stated) | -4.4% [at 57.1 µM] (inactive) | –
98 | O=C1CC(c2nnc(Cc3ccc(Cl)cc3)o2)CN1c1ccccc1 (configuration not stated) | -3.8% (inactive) | –
99 | N#Cc1c(Cl)nc(-c2cccnc2)nc1-c1ccccc1 | – | 70.8 µM (active)
100 | Oc1ccccc1CN1CCN(C(c2ccccc2)c2ccccc2)CC1 | – | 50.1 µM (active)
101 | NC(=O)CSc1nnc(NC(=O)c2ccc3ccccc3c2)s1 | 5.1% (inactive) | –
102 | COc1cccc(NC(=S)NCc2ccccn2)c1 | -30.1% (inactive) | –
